Test results: the supplement of paper PMC12340860
± gives the standard deviation of the averaged measurements.

test system: Caenorhabditis elegans infected with Nematocida parisii; assay: progeny production of N. parisii-infected C. elegans relative to uninfected control; higher = stronger inhibition of microsporidia infection (rescue of reproduction); settings: 60 µM; incubation time 5 days; spore dose (spores/uL): 18000
Protocol: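 C. elegans N2 L1 larvae (100 per well, 96-well plate, K-medium with 5x E. coli OP50, 1% DMSO) were infected with Nematocida parisii spores (18,000 spores/uL) that had been pre-incubated for 1 h with each BU-CMD library compound at 60 uM. Plates were incubated 5 days at 21 C with shaking. Progeny were stained with rose bengal, scanned on a flatbed scanner and counted with WorMachine. Progeny number is expressed as % of uninfected DMSO controls on the same plate; three biological replicates per compound; hits were compounds with at least 60% progeny production.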

| Structure (SMILES) | progeny production [%] |
| --- | --- |
| COc1ccc(C2=CC3=C(Br)C(=O)C(C)(O)C(=O)C3=CO2)cc1 (centres undefined) | 80.6 ± 13 |
| COC(=O)C1=C(C)N(CCc2cc(OC)c(OC)c(OC)c2)C(=O)N[C@H]1c1ccccc1 | 38.1 ± 18 |
| C=C(C)C[C@@H](O)COc1cc2c(cc1C1(c3cc4c(cc3OC[C@H](O)CC(=C)C)OCO4)C(=O)Nc3cc(F)ccc31)OCO2 | 20.5 ± 11 |
| CC(=O)[C@@H]1[C@@H](C)N(Cc2ccccc2)C(=O)N[C@H]1c1cccc(C(F)(F)F)c1 | 33.2 ± 12 |
